Source: PubChem (The Scripps Research Institute Molecular Screening Center)
Only a selection was taken, and hits are over-represented in it overall.
TTR transcr act: increases transthyretin transcription. SH-SY5Y TTR promoter Gaussia luciferase, luminescence; 100% = recombinant luciferase protein wells. activation, % at 16.7 µM. 1.3% of 92,000 active;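 active = activation above the mean of all tested compounds plus 3 SD, cut at about 9.5% in these data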;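 note: cells exposed to compounds for one day before reading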
TTR inh HuH7: HuH7 TTR transcription inhibition, counter-screen. 4% of 1,100 active. HuH7 TTR promoter-Gaussia luciferase reporter, luminescence. shares compounds with TTR transcr act. AID 1117279. inhibition, % at 16.7 µM;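 active = average inhibition above the solvent-only control wells' mean plus 3 SD, cut at about 15% in these data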;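 note: inhibitors lower well luminescence so higher value means more inhibition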
TTR up confirm: confirmation of human transthyretin transcription activators; 1,100 tested, under 10 active; activation, % at 16.7 µM; shares compounds with TTR transcr act; SHSY5Y TTR promoter Gaussia luciferase, luminescence; 100% = purified Lucia enzyme wells, no cells;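 active = mean activation above a set limit taken from the earlier primary screen, cut at about 11% in these data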
Numbers stand for hits; n = inactive.

SMILES	TTR transcr act	others
S=c1[nH]nc(CSc2nc3ccccc3s2)o1	14	TTR inh HuH7=n;TTR up confirm=n
CCC(=O)c1ccc(OCC(=O)OCC(=O)Nc2ccc(C)c(S(=O)(=O)N3CCCCC3)c2)cc1	n
C=CCn1c(C)cc(C(=O)CSc2nnc3c(Cl)cc(Cl)cn23)c1C	22	TTR inh HuH7=n;TTR up confirm=n
O=C1[C@H]2[C@@H](/C=C/c3ccccc3)N3C(=O)CN(CC4CC4)C(=O)[C@@]3(Cc3ccccc3)[C@H]2C(=O)N1c1ccccc1	n
COc1cc(/C=C/C(=O)O)cc(S(=O)(=O)NCC2CCCO2)c1OC (configuration not stated)	22	TTR inh HuH7=n;TTR up confirm=n
Cc1ccc(/C=N/n2c(C)nnc2C)o1	n
CC(OC(=O)C12CCC(=O)N1c1ccccc1S2)C(=O)Nc1cccc(Cl)c1 (configuration not stated)	n
CC(C)(C)c1cc(C(=O)Nc2ccc(F)cc2)n(Cc2ccc(F)cc2)n1	n
O=C(Cc1n[nH]c(=O)c2ccccc12)Nc1ccc(-c2nnc3n2CCCCC3)cc1	n
Cc1ccc(NC(=O)c2ccc(CNc3c(N4CCC(C)CC4)c(=O)c3=O)cc2)cc1	n
NS(=O)(=O)c1ccc(NC(=O)CSc2nc3ccccc3c(=O)n2Cc2ccncc2)cc1	n
Cc1ccc(Cc2c(-c3ccccc3)nc3cc(C)c(Br)c(C)n23)cc1	12	TTR inh HuH7=n;TTR up confirm=n
C=CCNc1nc(N)c([N+](=O)[O-])c(N2CCCCCC2)n1	n
CCCCC(CC)C(=O)Nc1cc(C(=O)NCCC)ccc1N1CCC2(CC1)CC(c1cccc(Br)c1)=NO2 (configuration not stated)	n
CCC1CCCCN1CCNC(=O)C1CCN(S(=O)(=O)c2cccc3nsnc23)CC1 (configuration not stated)	n
O=C(CCN1C(=O)c2ccccc2C1=O)N1CCN(c2ccccn2)CC1	n
COc1ccc(CCN=C(N)NS(=O)(=O)c2cccs2)cc1OC	n
Cc1ccc(Cc2c(-c3cccc(Cl)c3)nc3cc(C)c(Br)c(C)n23)cc1	n
COc1ccccc1C(=O)N1CCc2ccccc21	n
CCN1C(=O)[C@H]2[C@H]3CN=C(SCc4ccc(C)cc4)N3[C@@](Cc3ccccc3)(C(=O)OC)[C@H]2C1=O	24	TTR inh HuH7=n;TTR up confirm=n
CC(C(=O)OCC(=O)NC1CCCC1)N1C(=O)c2ccccc2C1=O (configuration not stated)	n
COc1ccc(-c2[nH]nc3oc(=O)cc(C)c23)cc1	16	TTR inh HuH7=n;TTR up confirm=n
COc1ccc(C(C)C)cc1S(=O)(=O)N1CCC(C(=O)N2CCN(C)CC2)CC1	n
Cc1ccc(C(=O)C(C)OC(=O)Cn2[nH]c(=O)c3ccccc3c2=O)cc1 (configuration not stated)	n
O=C(NNc1ccccc1F)c1ccccc1	n
SMILES	TTR transcr act	others
Nn1c(SCC(=O)Nc2ccc3c(c2)OCO3)nncc1=O	n
CCN1C(=O)[C@H]2[C@H]3CN=C(SCc4ccc(C(=O)OC)cc4)N3[C@@](Cc3ccccc3)(C(=O)OC)[C@H]2C1=O	n
COc1cccc(N2C(=O)CC(N3CCN(C(=O)c4ccco4)CC3)C2=O)c1 (configuration not stated)	n
O=C1CN(C(=O)NCC(=O)N[C@@H](C(=O)O)c2ccccc2)c2ccccc2N1	n
FC(F)(F)c1ccccc1Cn1ccc2ccc(-c3ccc4ccn(Cc5ccccc5)c4c3)cc21	n
COc1ccc(C2C(C(=O)N3CCN(c4ccccc4)CC3)c3ccccc3C(=O)N2C)cc1OC (configuration not stated)	n
Cc1ccc(S(=O)(=O)N(C)C[C@H]2Oc3cc(Br)ccc3S(=O)(=O)N([C@H](C)CO)C[C@@H]2C)cc1	n
O=C(OCc1cn(Cc2ccc(F)cc2)nn1)N1CCCC1	n
Cc1ccc(Cl)c(NC(=O)COC(=O)c2ccccc2C(=O)c2ccc(Cl)c([N+](=O)[O-])c2)c1Cl	n
Cc1cccc(NC(=O)C23CCC(C)(C2Br)C3(C)C)c1 (configuration not stated)	n
CCc1ccc(NC(=O)C(C)OC(=O)c2cccc(S(=O)(=O)N3CCc4ccccc4C3)c2)cc1 (configuration not stated)	n
Cn1c2ccc(F)cc2c2ncn(Cc3ccccn3)c(=O)c21	14.5	TTR inh HuH7=n;TTR up confirm=n
COc1ccc(C2c3c(ccc4ccccc34)Oc3ncn4nc(-c5ccco5)nc4c32)cc1 (configuration not stated)	n
C/C=C\C(=O)Nc1cccc(C2=NOC3(C2)C[C@@H](C(N)=O)N(C(=O)C2(C)CC2)C3)c1 (some centres not stated)	n
CCOc1ccc(/C=N/n2nnnc2N)cc1O	n
CC[C@]12c3[nH]c4cc(-c5ccco5)ccc4c3CCN1C(=O)[C@@H](CC(=O)NCc1ccc(OC)c(OC)c1)C[C@@H]2C(=O)N1CCN(C(=O)C2CC2)CC1	10	TTR inh HuH7=n;TTR up confirm=n
COc1ccc2oc(=O)c(-c3nnc(N)s3)cc2c1	10	TTR inh HuH7=n;TTR up confirm=n
O=C(CN1C(=O)CSc2ccc(S(=O)(=O)N3CCOCC3)cc21)NCc1c(F)cccc1Cl	n
O=C(CSc1nnc2ccccn12)NCCc1ccc(Cl)cc1	n
O=C(COC(=O)c1cc[n+]([O-])cc1)Nc1ccccc1Sc1ccccc1	n
NCCNc1ccc2nnnn2n1	19.1	TTR inh HuH7=n;TTR up confirm=n
O=C(NN1C(=O)C2CC=C(Cl)CC2C1=O)c1ccncc1 (configuration not stated)	12	TTR inh HuH7=n;TTR up confirm=n
Cc1nc2ccccc2n1Cc1n[nH]c(=S)n1-c1ccc(Cl)cc1	n
O=C1CC(c2ccccc2)CC(=NCCO)/C1=C(\O)CCCN1C(=O)c2ccccc2C1=O (configuration not stated)	n
COc1ccc(OC)c(-c2csc(NC(=O)Cc3cccs3)n2)c1	n
SMILES	TTR transcr act	others
COc1cc(C(=O)NC(C)c2cccc3ccccc23)cc(OC)c1OC (configuration not stated)	18	TTR inh HuH7=n;TTR up confirm=n
CC(=O)c1cccc(Nc2nc(N3CCOCC3)nc(N3CCOCC3)n2)c1	n
COc1ccc(-c2cc(=O)c3c(C)cc(O)cc3o2)cc1	n
CCOc1ccc(S(=O)(=O)N(CC)CC)cc1NC(=O)c1ccc(N2CCCC2=O)cc1	n
Cc1cc2nc(-c3ccc(F)cc3)c(Cc3ccccc3)n2c(C)c1Br	n
Cn1c(NC(=O)c2ccccc2C(F)(F)F)cc(=O)n(C)c1=O	n
Cc1ccc(CC2(C)C(=O)Nc3c(Cl)cccc32)cc1 (configuration not stated)	n
COc1cc(C)c(C(N)=O)c(OC)n1	n
COc1ccc(C=NNc2ccc([N+](=O)[O-])cn2)cc1	n
Cc1cc(=O)oc2c(C)c(OC(C)C(=O)NCc3ccccn3)ccc12 (configuration not stated)	n
COc1ccc(CNc2nc(-c3cccnc3)nn2C(C)=O)cc1	n
CCOc1cccc(Nc2ccc([N+](=O)[O-])cn2)c1	n
COc1ccc(S(=O)(=O)NCC(=O)N(CC(=O)NCC2CCCO2)c2ccccc2C)cc1 (configuration not stated)	n
COc1ccc(CNC(=O)/C=C/c2ccco2)cc1OC	12.6	TTR inh HuH7=n;TTR up confirm=n
COc1ccc(C(C(=O)NCc2ccccc2)n2c(-c3ccncc3)nc3ccccc32)cc1 (configuration not stated)	n
CC1CN(CC(=O)c2c(N)n(Cc3ccccc3)c(=O)n(C)c2=O)CC(C)O1 (configuration not stated)	n
CCOC(=O)c1c(-c2ccc(-c3ccccc3)cc2)csc1NC(=O)CCN1CCOCC1	n
O=C(Nc1ccc2c(c1)OCO2)c1cccc(F)c1	n
Cc1ccc(/C=N/n2c(-c3ccncc3)n[nH]c2=S)cc1	n
O=C(NCc1ccco1)c1ccc(-c2ccc3nccn3c2)cc1	n
O=S1(=O)CCOC[C@H](c2ccccc2)N1Cc1cccc(F)c1	13	TTR inh HuH7=n;TTR up confirm=n
